For orientation: inhibition means the share of the control response that was lost under treatment.

Experimental findings from PubChem BioAssay AID488841 (Sanford-Burnham Center for Chemical Genomics, 2010) are described below.

Structures are written as SMILES. Hit rate of the full screen: of about 1,400 compounds, about 380 (27%) were called active. This is one part of the list. Unmarked numbers belong to inactive results.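 Rule for the calls: active = mean inhibition above 50% across duplicate retests at 10 µM; inactive = the rest.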

The nature of this assay: inhibition of NALP1/ASC/caspase-1 reporter signal in yeast, confirmation, NALP1 inhibitor project, S. cerevisiae, luminescence, single concentration (AID 488841).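 Note: plate controls were DMSO in galactose medium for no effect and cells in plain SD medium for full effect.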 Conditions: S. cerevisiae NALP1/ASC/Caspase-1 reporter, beta-gal luminescence; at 10 µM; stronger effect = higher value.
`Clc1ccc(OCCCN2CCCC2)cc1Cl`: the inhibition is 39.5%.

Consider `CN(CC(=O)NC(=O)NCc1ccccc1)Cc1cccc(Cl)c1Cl`, for which the inhibition is 32.5%.

In the case of `COc1ccc(C2SCC(=O)N2CCCN(C)C)cc1` (configuration not stated), the inhibition is 35%.

For `CCC(Cc1ccccc1)NC(=O)C1CCN(S(=O)(=O)c2c(C)noc2C)CC1` (configuration not stated), the inhibition was 26.1%.

On to `O=C(/C=N/O)Nc1cccnc1`, for which the inhibition is 19.7%.

As for `O=[N+]([O-])c1ccc(-c2ccn[nH]2)o1`, the inhibition is 39%.

For the molecule `CCc1cccc(OCCN2CCCC2)c1`, the inhibition was 29.9%.

Turning to `Cc1nc(C)c(/C(O)=C/c2nc3ccccc3oc2=O)s1`, the inhibition is 44.5%.

On to `Cn1cc(S(=O)(=O)N2CCN(c3cccc(C(F)(F)F)c3)CC2)c(=O)n(C)c1=O`, for which the inhibition is 7.85%.

As to `CCCc1nn(C)c(C(=O)Nc2cccc(C)c2)c1Cl`, the inhibition is 42.2%.

Turning to `NC(C(=O)O)C1CC(Cl)=NO1` (configuration not stated), the inhibition was 24.8%.

`COc1cccc(N2C(=O)C(O)=C(C(C)=O)C2c2ccc(OC)c(OC)c2)c1` (configuration not stated): the inhibition is 33.1%.

As for `CCOC(=O)c1c(C)[nH]c(N=Nc2cccc(C)c2)c1C`, the inhibition was 46.4%.

As for `O=C(Nc1nc(-c2ccco2)c(-c2ccco2)s1)C1CCC1`, the inhibition was 39%.

`O=C(Nc1cc(N2CCOCC2)ncn1)NC1(C(F)(F)F)Oc2ccc(Cl)cc2O1` (configuration not stated): the inhibition is 30.7%.

Consider `CCc1cccc2c(C(=O)CSc3nncn3-c3ccc(OC)cc3)c[nH]c12`, for which the inhibition is 25.8%.

For `CCc1ccc(S(=O)(=O)/N=C2/C=C(Sc3ncn[nH]3)C(=O)c3ccccc32)cc1`, the inhibition was 86.3% (active).

Turning to `Oc1c(CN2CCCCC2)cc(Br)c2cccnc12`, the inhibition was 26.2%.

`Cc1c(C)c2cc(Cl)c(O)c(CN3CCCCC3)c2oc1=O`: the inhibition was 31.9%.

For the molecule `COc1ccc(Nc2cc(C)c3ccc(O)cc3n2)cc1`, the inhibition is 89.7% (active).

Turning to `CCCCCCCCCCCCCCCCn1cc[n+](CC(C)=O)c1`, the inhibition is 76.5% (active).

For the molecule `CN(C#N)c1nc(Cl)nc(Nc2cccc(Cl)c2)n1`, the inhibition is 23.4%.

With `CSc1ccc(/C=C/C(=O)c2ccc(O)cc2)cc1`, the inhibition was 61.5% (active).

With `CCOC(=O)N1CCC(=NNS(=O)(=O)c2cccc([N+](=O)[O-])c2)CC1`, the inhibition was 24%.

As to `O=S(=O)(N1CCCCC1)N1CCN(c2ccc(F)cc2)CC1`, the inhibition is 29.6%.

Turning to `CNc1nc(SCc2ccc(C)cc2)nc2c1CCCC2`, the inhibition is 98.8% (active).

`CC1CCN(c2ccccc2NC(=O)c2ccc(N3CCOCC3)c([N+](=O)[O-])c2)CC1`: the inhibition was 1.35%.

In the case of `CSCCNC(C)=O`, the inhibition is 15%.

On to `CCOC(=O)c1c(O)c2cc(Cl)ccc2n(CC)c1=O`, for which the inhibition was 40.1%.

Take `CC(=O)Nc1ccc2nc(CN3CCC(CO)(CCc4ccccc4)CC3)ccc2c1`: the inhibition is 34.5%.

Take `CC1(C)NC(=O)N(CCCCOc2ccc3ccccc3c2Cl)C1=O`: the inhibition is 38.6%.

Regarding `CC(C)C(NS(=O)(=O)c1ccc2c(c1)oc(=O)n2C)C(=O)N1CCN(C2CCCCC2)CC1` (configuration not stated), the inhibition was 25.9%.

Regarding `Cc1c([N+](=O)[O-])c(C(=O)Nc2ccc3c(c2)OCCO3)nn1C`, the inhibition was 27.4%.

As to `O=C(/C=C/c1ccccc1Cl)c1ccc[nH]1`, the inhibition is 73% (active).

As to `COC(=O)c1sccc1N/N=C(\C)c1ccc(F)c(Cl)c1`, the inhibition is 22.3%.

On to `CC(C)Oc1ccc2c(=O)c(-c3ccccc3)coc2c1`, for which the inhibition was 66.2% (active).

For `Cn1nc(-c2ccccc2)c(-c2nc(-c3ccc(Cl)cc3)no2)c1Cl`, the inhibition is 16.6%.

`COc1ccc(Nc2ncccc2C(=O)NCc2ccccc2)cc1`: the inhibition is 46.5%.

Consider `CC(/C=N/NC(=O)c1c(Br)cnn1C)=C\c1ccccc1`, for which the inhibition was 54.4% (active).

For `CCOC(=O)C(C(=O)OCC)C(C(=O)OCC)N1CCOCC1` (configuration not stated), the inhibition was 64.8% (active).

`O=C(Nc1ccc2oc(-c3ccccc3)nc2c1)c1ccco1`: the inhibition was 86.7% (active).

`COc1ccccc1/C=N\N=C(\N)c1ccccn1`: the inhibition was 43.3%.

In the case of `COc1ccc(CC(C)N2CCN(Cc3ccccc3)CC2)c(OC)c1` (configuration not stated), the inhibition is 27.8%.

For the molecule `O=C(NC(Cc1c[nH]c2ccccc12)C(=O)O)/C(=C\c1ccc2c(c1)OCO2)NC(=O)c1ccccc1` (configuration not stated), the inhibition was 32.5%.

Regarding `O=C(NC(CO)Cc1ccc([N+](=O)[O-])cc1)C(Cl)Cl` (configuration not stated), the inhibition was 29.8%.

Consider `CC(C)CN=C(NS(=O)(=O)c1ccccc1)C(Cl)(Cl)Cl`, for which the inhibition is 43.6%.

On to `COc1ccccc1NC(=O)CCN1CCN(Cc2ccccc2)CC1`, for which the inhibition was 44.5%.

As for `CCOC(=O)C1CCCN(Cc2ccc(OCC)cc2)C1` (configuration not stated), the inhibition is 41.2%.

With `c1ccc(-c2nc3cc4ccccc4cc3[nH]2)nc1`, the inhibition is 73.2% (active).

Regarding `O=C1Cc2ccccc2C(=O)N1OCc1ccc(Cl)cc1Cl`, the inhibition is 26.8%.

Turning to `Cc1cccc(C)c1OCC(=O)Nn1c(=O)[nH]c2ccccc2c1=O`, the inhibition is 32.6%.

Regarding `COc1ccc(CCNCc2ccc(OCc3ccccc3)cc2)cc1`, the inhibition was 78.5% (active).

With `Cc1ccc(CN(C(=O)CNC(=O)c2cccs2)C(C(=O)NCC2CCCO2)c2ccccc2)cc1` (configuration not stated), the inhibition was 20.4%.

In the case of `CCCCN(C)C(=O)c1nc2ccccn2c1CNCCCn1ncc2ccccc21`, the inhibition was 16.4%.

As to `O=C(c1ccc(S(=O)(=O)c2ccccc2)cc1)N1CCCCCC1`, the inhibition was 32.5%.

In the case of `COc1ccc2c(c1)CC/C(=C/c1ccco1)C2=O`, the inhibition is 71.4% (active).

`Cc1cccc(C)c1NC(=O)CSc1nc2ccccc2c(=O)[nH]1`: the inhibition was 31.1%.

For `Cc1ccc(C(=O)NCCCNc2ccc(C(F)(F)F)cc2[N+](=O)[O-])cc1`, the inhibition was 31.8%.

As to `CCOC(=O)c1c(-c2cccs2)csc1NC(=O)C(C)(C)C`, the inhibition is 26.2%.

Turning to `CCOC(=O)c1c(C)[nH]c(C)c1C(=O)COC(=O)c1cc2ccccc2cc1O`, the inhibition was 37.1%.

Regarding `Cc1ccc(NC(=S)Nc2ccc(Cl)c(Cl)c2)c(OC(F)F)c1`, the inhibition was 33.8%.

Consider `CCOC(=O)NC1(NCc2ccccc2)Oc2ccccc2O1`, for which the inhibition is 32.2%.

As for `Cc1cc2ccccc2n1CCNCc1c(C(=O)N2CCOCC2)nc2ccccn12`, the inhibition is 28.2%.

Consider `CCCN1CCN(CCCNC(=O)CCNC(=O)Cn2ccc3ccccc3c2=O)CC1`, for which the inhibition was 35.5%.

As to `COc1ccc(OC)c(N/C(=N/C(=S)Nc2ccccc2)Nc2nc(C)cc(C)n2)c1`, the inhibition was 30.3%.

Regarding `Cc1cc(N2C(=O)C=CC2=O)c([N+](=O)[O-])cc1C`, the inhibition is 41.7%.

As for `COc1cc(OC)nc(-n2ncc(Br)c(Br)c2=O)n1`, the inhibition is 50% (active).

For `CS(=O)(=O)N1N=C(c2ccco2)CC1c1ccc(Cl)cc1` (configuration not stated), the inhibition was 19.9%.

`C/C(=N/NC(=O)c1nnn(-c2nonc2N)c1COc1ccccc1)c1ccc(O)cc1`: the inhibition was 22.6%.

`Clc1ccc(C2=NNC(=NCc3ccc4c(c3)OCO4)SC2)cc1`: the inhibition is 27.9%.

With `CC(C)NC(=O)CCCOc1ccc(Cl)cc1Cl`, the inhibition was 54.9% (active).

Take `CCOc1ccc(S(=O)(=O)N2c3ccccc3CC2C)cc1` (configuration not stated): the inhibition was 54.5% (active).

With `CCOc1ccc(C(=O)C(CN2CCOCC2)c2ccccc2)cc1` (configuration not stated), the inhibition is 51.9% (active).

As for `O=c1c2c(C(F)(F)F)cc(C(F)(F)F)nc2[nH]n1-c1ccccc1`, the inhibition was 37.9%.

As for `CC1CCN(c2nc(NCc3ccco3)nc(N)c2[N+](=O)[O-])CC1`, the inhibition is 67.3% (active).

For `Cc1nc(-c2ccccc2)sc1C(=O)CSc1ccccc1`, the inhibition is 42%.

For `CCn1cc(C(=O)O)c(=O)c2cc(F)c(N3CCNCC3)cc21`, the inhibition was 27.4%.

For the molecule `Cc1cc(C)n(CCOc2ccc(Cl)cc2Cl)n1`, the inhibition was 53.1% (active).

As for `S=C(NC1CCCCC1)NN(c1ccccc1)c1ccccc1`, the inhibition was 21.3%.

As for `COc1ccc(CNCC(O)(c2ccccc2)c2ccc(Cl)cc2)cc1` (configuration not stated), the inhibition is 57.9% (active).

In the case of `COC1=C(Nc2ccc(O)cc2)C(=O)c2ccccc2C1=O`, the inhibition is 32.3%.

As to `Cc1c(Cl)sn(-c2ccc(Cl)cc2)c1=O`, the inhibition was 73.5% (active).

Take `CC1CCN(Cc2ccc(-c3nn[nH]n3)cc2)CC1`: the inhibition was 21.2%.

For the molecule `Cc1cccc(C)c1C(OCCN(C)C)C1CCCCC1` (configuration not stated), the inhibition is 37%.

With `COc1cc(C2SCC(=O)N2CCCN(C)C)cc(OC)c1OC` (configuration not stated), the inhibition was 17.5%.

`COc1ccnc(N2CCN(c3ccccc3)CC2)c1C#N`: the inhibition is 53.9% (active).

Turning to `O=C(N/N=C/c1cc2c3c(c1O)CCCN3CCC2)c1ccccc1O`, the inhibition was 25.8%.

As for `CCn1c(=O)cc(SCC(=O)N2CCN(C3CCCCC3)CC2)c2ccccc21`, the inhibition is 32.6%.

Take `Cc1nc2nc3c(cn2n1)C(=O)CCC3`: the inhibition is 6.55%.

In the case of `COc1cc(NC(C)CCCN)c2ncccc2c1Oc1ccccc1` (configuration not stated), the inhibition is 25.8%.

With `Cc1occc1C(=O)Nc1c(F)c(F)c(F)c(F)c1F`, the inhibition was 25.9%.

For `Cc1noc2ncc(C(=O)c3cc(F)ccc3O)cc12`, the inhibition was 17.8%.

Regarding `CC1CCCC/C1=N\Nc1ccc(S(N)(=O)=O)cc1[N+](=O)[O-]` (configuration not stated), the inhibition was 30.3%.

Regarding `CCCCNC1CCS(=O)(=O)C1` (configuration not stated), the inhibition was 24%.

Turning to `CCCOc1ccccc1NC(=O)/C=C/C(N)=O`, the inhibition was 71.2% (active).

As to `COc1ccc2cc(C(C)c3nc4ccccc4c(=O)n3N)ccc2c1` (configuration not stated), the inhibition is 53.1% (active).

`CSc1cc(N2CCOCC2)nc(-c2ccccc2Cl)n1`: the inhibition was 72% (active).

As for `O=C(c1cc(-c2ccc(O)cc2)on1)N1CCc2ccccc2C1`, the inhibition was 56.5% (active).

Regarding `COc1ccc(C(=O)Nc2ccc(S(=O)(=O)Nc3nccc(C)n3)cc2)cc1OC`, the inhibition is 31.2%.

Take `Cc1ccc(S(=O)(=O)NCc2ccc(C(=O)NCCCN3CCC(Cc4ccccc4)CC3)cc2)cc1`: the inhibition is 22%.

As for `CC1=C(OC(=O)c2ccc(Br)cc2)C(C)(C)C(c2ccccc2)OC1=O` (configuration not stated), the inhibition was 24.7%.

On to `C(#Cc1ccc(C#CCN2CCCC2)cc1)CN1CCCC1`, for which the inhibition is 17.6%.
